Laboratory results: ChEMBL document CHEMBL3988442, “University of Dundee, Small-Polar-MMV Screening Library” (2021)
About 13,000 (27%) of roughly 48,000 compounds showed an effect of 50% or more. This is one part of the list.

Each compound was assayed on Wolbachia pipientis (assay: Anti-Wolbachia Cell-Based Screen). Conditions: 5 µM.
Assay type: functional
Parameters: scale not given: in the data most compounds retested in dose-response had high values

| SMILES | Percent Effect [%] |
| --- | --- |
| COc1ccc(N(C)C(=O)C2CN(C)CCO2)cc1F (stereo unspecified) | 4.691 |
| CCn1c(=O)c2sccc2n(CC(=O)Nc2cccc(Cl)c2)c1=O | 148.7 |
| COCC1CN(Cc2ccsc2)Cc2cnn(C)c21 (stereo unspecified) | 97.33 |
| Cc1cnc(CN(C)C2CCN(Cc3nc4ccccc4n3C)C2)o1 (stereo unspecified) | 4.653 |
| COC[C@]12COC[C@H]1CN(S(=O)(=O)c1cccnc1)C2 | 6.326 |
| CC(C)N(C)C(=O)c1ccc(Cl)c(NC(=O)C2CCC2)c1 | 2.877 |
| CCOc1ncccc1CNC(=O)Nc1ccccc1 | 95.65 |
| Cc1ccc(N2CC[C@@H]3[C@@H]2CCN3C(=O)Cc2cccs2)nn1.O=C(O)C(F)(F)F | 109.8 |
| O=C1COC2(CCN(Cc3ccccn3)CC2)CN1CC1CC1 | 3.205 |
| CC(C)c1cc(C(=O)N2CCC3(CCc4ccccc4C(=O)N3)C2)no1 (stereo unspecified) | 122.1 |
| N#Cc1cn(CC(=O)NC2CC2)c2ccc(Br)cc2c1=O | -2.411 |
| CSc1cc2c(cc1NC(=O)NCC(=O)N(C)C)OCCO2 | -7.029 |
| CNC(=O)c1n[nH]c2c1C(c1cccc3nsnc13)CC(=O)N2 (stereo unspecified) | 1.687 |
| N#Cc1cccc(Cl)c1NCCc1n[nH]c(=O)[nH]1 | -15.54 |
| Cn1cc(C2CCCN2C(=O)c2cn(-c3ccccc3)nn2)cn1 (stereo unspecified) | 82.94 |
| COC1CCN(S(=O)(=O)N2C[C@H](c3ccccc3)[C@@H](N)C2)CC1 | -9.837 |
| O=C(O)C(F)(F)F.O=C(O)C(F)(F)F.O=C(O)C(F)(F)F.c1cncc(CN2CC[C@@H]3O[C@H](COCCN4CCCC4)CC[C@@H]32)c1 | 86.61 |
| O=C(c1cnccn1)N1CC[C@H]2[C@H]1CCN2S(=O)(=O)C1CC1 | -1.574 |
| CCn1cnnc1CNC(=O)N1CCN(c2cccc(OC)c2)CC1 | 2.392 |
| Cc1ccc(C(=O)NCCCS(=O)(=O)c2ccccc2)c(=O)[nH]1 | 14.19 |
| CCCNC(=O)c1cc(Br)c2c(c1)OCCO2 | -33.44 |
| CCOCc1nc2c(c(NC(CC)c3cccnc3)n1)CCNCC2 (stereo unspecified) | 11.04 |

| SMILES | Percent Effect [%] |
| --- | --- |
| CCCN1CCCn2nc(CNC(=O)CC(C)n3ccnc3C)cc2C1 (stereo unspecified) | -9.141 |
| O=C(N1CCOCC1)N1CCc2[nH]nc(COc3cccc(Cl)c3)c2C1 | 2.718 |
| O=C1CN(c2ccc(CNc3cncc(-n4cccn4)n3)cc2)CCN1 | 17.5 |
| Cc1nn(C(C)(C)C)c(C)c1C(=O)NCC1(C(N)=O)CCOCC1 | -1.881 |
| Cc1ccc(N2CCCC(NCC(=O)Nc3cc(C)nn3C)C2)nn1 (stereo unspecified) | 95.11 |
| CCOCCn1nc(C)cc1C(=O)N(C)Cc1cccc2ncccc12 | 6.003 |
| CC(C)Cc1nnc(NCc2ccsc2)o1 | -5.765 |
| Cn1c2ccc(F)cc2c2ncn(CCCN(CCO)CCO)c(=O)c21 | 122.3 |
| CN1CCC(c2n[nH]c(=O)n2CC2CCCCC2)CC1 | 16.1 |
| CC(C)CCN1CCc2[nH]nc(C(=O)N3CCCC3C)c2C1.O=C(O)C(F)(F)F (stereo unspecified) | -10.1 |
| CC(C)Cn1c2c(ccc1=O)CC(N)CC2 (stereo unspecified) | -23.17 |
| CCCC(=O)N1CCN(Cc2cc(-c3ccncc3)nn2C)CC1 | 103.8 |
| CC(=O)N1CCCC1c1nnn2cc(NCc3cccnc3)ccc12.O=C(O)C(F)(F)F.O=C(O)C(F)(F)F (stereo unspecified) | 4.094 |
| Oc1nc(N2CCCC2)nc2c1CCN(Cc1cccnc1)CC2 | 121.5 |
| Cc1ccc(C)c(CC(=O)Nc2cnccc2SCCCO)c1 | 3.451 |
| Oc1ccc(N2CCN(Cc3cc4c(cc3Br)OCCO4)CC2)cc1 | -10.73 |
| Cl.Cl.c1c(CN2CCCCC2)nc2n1CCNC2 | 4.844 |
| CCc1ncc2c(n1)CN(C(=O)CC(C)NC(C)=O)C2 (stereo unspecified) | -5.882 |
| O=C(NCc1nnc2ccccn12)N1CCc2sccc2C1 | -3.483 |
| CCC[C@@H]1CN(C(=O)CCc2ccco2)C[C@H]1NS(C)(=O)=O | -2.62 |
| O=C(CO)N1CCCn2nnc(Cn3cccn3)c2C1 | -5.05 |
| O=C(CCc1ccccc1)N1CC(n2cncn2)C1 | 125.3 |

| SMILES | Percent Effect [%] |
| --- | --- |
| O[C@@H]1C[C@@H](c2nc(-c3ccccc3)no2)N(Cc2ccncc2)C1 | -6.257 |
| CN(C)CCNc1cc(-c2ncccn2)c2cc[nH]c2n1 | -0.2256 |
| COc1cccc(Cl)c1-c1cc(CN)ccc1F | -5.951 |
| CC(C)N(C)S(=O)(=O)N(Cc1cccs1)Cc1cccs1 | -8.549 |
| COc1ccc(Br)cc1CC(=O)Nc1cc(C)n[nH]1 | -11.39 |
| CC(=O)c1cccc(S(=O)(=O)N2CSCC2C(=O)NCC(F)(F)F)c1 (stereo unspecified) | 8.95 |
| CCn1nc(C(=O)N2CCCC2c2noc(C)n2)ccc1=O (stereo unspecified) | 2.469 |
| CN1CCCN(C(=O)NCc2csc(Br)c2)CC1 | -2.09 |
| Nc1nc2c(c(N3CCC(CN4CCCC4=O)CC3)n1)CCNCC2 | -8.42 |
| CCNC(=O)N(C)C1CCCc2nc(C)sc21 (stereo unspecified) | 9.089 |
| CCN1C(=O)CCC12CCCN(Cc1ccc(F)cc1)CC2.O=C(O)C(F)(F)F (stereo unspecified) | 86.81 |
| CC(=O)Nc1ncc(S(=O)(=O)Nc2ccc(F)cc2F)s1 | 11.75 |
| O=C1CCCN1C1CCN(S(=O)(=O)CCOc2ccc(F)cc2)CC1 | 0.4633 |
| Cc1nnc(SCc2ccccn2)s1 | 113.6 |
| Cc1nc(Cn2cncc(Br)c2=O)no1 | 4.078 |
| CN(Cc1ccc(F)c2cccnc12)C1CCS(=O)(=O)C1 (stereo unspecified) | 8.686 |
| O=S1(=O)[C@@H](c2ccccc2)[C@H](CO)CN1C1CC1 | 108.4 |
| Cc1ccnc(N2CCC(C(N)=O)CC2)n1 | 120.1 |
| CCn1c(CN2CCCC2)nnc1C1CCN(Cc2ccccn2)CC1 | -10.72 |
| COc1cccc(-n2cc(CN(C)C(=O)c3cc[nH]n3)cn2)c1 | -0.6043 |
| O=C1CC(c2ccncc2)C2(CCN(CCO)CC2)N1 (stereo unspecified) | -11.83 |
| CC(C(=O)NCc1ccnc(OCC(F)(F)F)c1)n1cncn1 (stereo unspecified) | 8.582 |
